# Test results published in PubChem BioAssay (NCATS).
# Several values for one entry are separate records, joined by “and”; a condition that tells them apart may be missing. Equal values may be shown once. Results filed as inconclusive are left out. A call without a number means that no potency is given here. Unmarked numbers belong to inactive results. Activity calls are given as the source filed them. The call rests on the fitted dose curve; in most records, active means well fitted inhibition curve with a large enough effect; inconclusive means small, poorly fitted or top-dose-only effect; inactive means flat fitted curve, though single readings scatter.
# Experiments:
# CRL-7250 = normal cell line; experiment: Cytotoxic Profiling of Annotated Libraries Using Quantitative High-Throughput Screening (AID 1296008); details: Five cell lines viability, CellTiter-Glo ATP luminescence, 48-72 h; max response: hits give low values; further: potency means the concentration at half of the fitted maximal effect
# Procedure, shortened: (§1)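 Compounds were pin-transferred onto cells and incubated 48 or 72 hr at 37 degree Celsius, 95% humidity. CellTiter-Glo was added, plates sat 10 min at room temperature, then ATP-coupled luminescence was imaged as the viability read-out.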
# HEK293 = experiment: as above; details: Five cell lines viability, CellTiter-Glo ATP luminescence, 48-72 h; max response: hits give low values
# Procedure, shortened: as §1
# HaCat [1] = experiment: as above; details: Five cell lines viability, CellTiter-Glo ATP luminescence, 48-72 h; max response: hits give low values
# Procedure, shortened: as §1
# KB-3-1 = experiment: as above; details: Five cell lines viability, CellTiter-Glo ATP luminescence, 48-72 h; max response: hits give low values
# Procedure, shortened: as §1
# NIH3T3 = experiment: as above; details: Five cell lines viability, CellTiter-Glo ATP luminescence, 48-72 h; max response: hits give low values
# Procedure, shortened: as §1
# HEK293T = experiment: qHTS assay to identify novel small-molecules to repurpose for Merkel cell carcinoma treatment (AID 1296009); details: MCC and control cell lines, CellTiter-Glo viability, 72 h; at 44.8 µM (top of the series) unless noted
# Procedure, shortened: (§2)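 Cells exposed to NPC (8-point) and MIPE (11-point) compound dilutions for 72 hr at 37 degree celsius; viability read by CellTiter-Glo luminescence, normalized to no-cell and DMSO in-plate controls.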
# HACAT [2] = experiment: as above; details: MCC and control cell lines, CellTiter-Glo viability, 72 h; at 44.8 µM (top of the series) unless noted
# Procedure, shortened: as §2
# JCK = experiment: qHTS profiling for inhibitors of Plasmodium falciparum proliferation (AID 504749); details: P. falciparum in erythrocytes, SYBR Green DNA, 72 h; series mostly up to 28.7 µM
# Procedure, shortened: (§3)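 P. falciparum-infected erythrocytes (0.3% parasitemia, 2.5% hematocrit final) were exposed to compounds for 72 h at 37 C in 5% CO2, then lysed with SYBR Green buffer overnight at room temperature; parasite DNA fluorescence was normalized to artemisinin and DMSO controls.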
# N140 = experiment: as above; details: P. falciparum in erythrocytes, SYBR Green DNA, 72 h; series mostly up to 28.7 µM
# Procedure, shortened: as §3
# P93_24 = experiment: as above; details: P. falciparum in erythrocytes, SYBR Green DNA, 72 h; series mostly up to 28.7 µM
# Procedure, shortened: as §3
# P94_40 = experiment: as above; details: P. falciparum in erythrocytes, SYBR Green DNA, 72 h; series mostly up to 28.7 µM
# Procedure, shortened: as §3
# PAD = experiment: as above; details: P. falciparum in erythrocytes, SYBR Green DNA, 72 h; series mostly up to 28.7 µM
# Procedure, shortened: as §3
# PC15 = experiment: as above; details: P. falciparum in erythrocytes, SYBR Green DNA, 72 h; series mostly up to 28.7 µM
# Procedure, shortened: as §3
# PC26 = experiment: as above; details: P. falciparum in erythrocytes, SYBR Green DNA, 72 h; series mostly up to 28.7 µM
# Procedure, shortened: as §3
# PC49 = experiment: as above; details: P. falciparum in erythrocytes, SYBR Green DNA, 72 h; series mostly up to 28.7 µM
# Procedure, shortened: as §3
# SC27B = experiment: as above; details: P. falciparum in erythrocytes, SYBR Green DNA, 72 h; series mostly up to 28.7 µM
# Procedure, shortened: as §3
# TAB109 = experiment: as above; details: P. falciparum in erythrocytes, SYBR Green DNA, 72 h; series mostly up to 28.7 µM
# Procedure, shortened: as §3
# TAB113 = experiment: as above; details: P. falciparum in erythrocytes, SYBR Green DNA, 72 h; series mostly up to 28.7 µM
# Procedure, shortened: as §3
# TAB165 = experiment: as above; details: P. falciparum in erythrocytes, SYBR Green DNA, 72 h; series mostly up to 28.7 µM
# Procedure, shortened: as §3
# W2 = experiment: as above; details: P. falciparum in erythrocytes, SYBR Green DNA, 72 h; series mostly up to 28.7 µM
# Procedure, shortened: as §3
# Further: nearly all actives have a fitted effect of over 60% in size.
smiles,measurement,setting,value
CCOC(=O)[C@H]1O[C@H]1C(=O)N[C@@H](CC(C)C)C(=O)NCCC(C)C,max response,CRL-7250,-2.98%
same,outcome,HEK293,inactive
same,max response,HaCat [1],-0.586%
same,max response,KB-3-1,0.158%
same,max response,NIH3T3,1.05%
same,outcome,HEK293T,inactive
Cn1cnc(-c2cc3nccc(Oc4ccc(NC(=S)NC(=O)Cc5ccccc5)cc4F)c3s2)c1,Potency,CRL-7250,26.4 µM (active)
same,Potency,HEK293,23.5 µM (active)
same,Potency,NIH3T3,11.8 µM (active) and 13 µM (active)
Nc1nc(Cl)nc2c1ncn2[C@@H]1O[C@H](CO)[C@@H](O)[C@H]1F,Potency,CRL-7250,1.66 µM (active)
same,Potency,HEK293,0.469 µM (active)
same,Potency,HaCat [1],0.0743 µM (active)
same,Potency,NIH3T3,166 nM (active)
CCC(C)SSc1ncc[nH]1 (stereo unspecified),max response,CRL-7250,-3.49%
same,Potency,HEK293,13.2 µM (active)
same,outcome,HaCat [1],inactive
same,max response,NIH3T3,-14.8%
same,outcome,HACAT [2],inactive
O=C(O)c1nc(=O)[nH]c(=O)[nH]1,outcome,JCK,inactive
same,Potency,N140,inactive
same,Potency,P93_24,inactive
same,Potency,P94_40,inactive
same,Potency,PAD,inactive
same,outcome,PC15,inactive
same,Potency,PC26,inactive
same,outcome,PC49,inactive
same,Potency,SC27B,inactive
same,Potency,TAB109,inactive
same,Potency,TAB113,inactive
same,Potency,TAB165,inactive
same,Potency,W2,inactive
same,max response,CRL-7250,1.07%
same,max response,HEK293,-17.5%
same,max response,HaCat [1],1.83%
same,max response,KB-3-1,13.7% and 2.52%
same,max response,NIH3T3,0.163%
O=C(CCCN1CCN(c2ccc(F)cc2)CC1)NC1c2ccccc2CSc2ccccc21 (stereo unspecified),Potency,CRL-7250,8.33 µM (active)
same,Potency,HEK293,3.72 µM (active)
same,max response,HaCat [1],-5.32%
same,max response,NIH3T3,-3.67%
C=C1c2cccc(O)c2C(O)=C2C(=O)[C@@]3(O)C(O)=C(C(N)=O)C(=O)[C@@H](N(C)C)[C@@H]3[C@@H](O)[C@H]12,outcome,JCK,inactive
same,Potency,N140,inactive
same,Potency,P94_40,inactive
same,Potency,PAD,inactive
same,outcome,PC15,inactive
same,Potency,PC26,inactive
same,outcome,PC49,inactive
same,Potency,SC27B,inactive
same,Potency,TAB109,inactive
same,Potency,TAB113,inactive
same,max response,CRL-7250,-8.75%
same,max response,HEK293,0.32%
same,outcome,HaCat [1],inactive
same,max response,KB-3-1,1.29%
same,max response,NIH3T3,-2.7%
same,outcome,HACAT [2],inactive
